Sampled rows, rich in hits. Any-hit rate of the full collection: about 3.5%.
Autofluor counter: counter-screen for toxin protease inhibitors: compound fluorescence; AID 624483; compound autofluorescence counterscreen, microsphere flow cytometry; stronger effect = higher value; hit rate 3.1% among 360,000; fluorescence intensity (no concentration beside the values); in the data active = fluorescence intensity above about 16000; inconclusive = no clear call, values can overlap the other calls
BoNT-A LC inh2: blocks Botulinum neurotoxin A light chain protease; multiplex microsphere protease substrate cleavage, flow cytometry; inhibition, % at 10 µM; hit rate 0.17% among 360,000; AID 588499; also: plate controls were buffer without enzyme for full effect and enzyme alone for no effect
BoNT-F LC inh: blocks Botulinum neurotoxin F light chain protease; Multiplex microsphere protease cleavage assay, flow cytometry; inhibition, % at 10 µM; hit rate 0.22% among 360,000; AID 588497; in the data active = inhibition above about 35%, passing the limit was not always enough; inconclusive = no clear call, values can overlap the other calls; also: plate controls were buffer without enzyme for full effect and enzyme alone for no effect
Anthrax LF prot: inhibitors of Bacillus anthracis lethal factor protease. P15917. multiplex microsphere protease cleavage assay, LF. inhibition, % at 10 µM. hit rate 0.12% among 360,000; also: plate controls were buffer without enzyme for full effect and enzyme alone for no effect
BJeLR lethal: kills HRASV12-expressing BJeLR cells | BJeLR (HRASV12) viability, CellTiter-Glo ATP luminescence, 48 h | inhibition, % (test concentration not listed) | hit rate 0.17% among 300,000; in the data active = inhibition above about 50%; inconclusive = no clear call, values can overlap the other calls
* hit, by the source's call; ? = inconclusive; / = not tested or not shown. Rule as the data show it, unless noted: active = inhibition above about 30%; inconclusive = no clear call, values can overlap the other calls; inactive = below that.

SMILES	Autofluor counter	BoNT-A LC inh2	BoNT-F LC inh	Anthrax LF prot	BJeLR lethal
C=CCN1C(=O)CS/C1=N\S(=O)(=O)c1ccc(Cl)cc1	2458	0.5	-1.6	0.7	1.8
O=c1c2ccccc2ncn1CCCOc1ccccc1[N+](=O)[O-]	20774*	5.2	7.8	-11.1	14.6
CN(C(=S)Nc1ccc(F)cc1)C1(c2ccccc2Cl)CCCCC1=O (configuration not stated)	24303*	-1.1	-3.3	0.8	3.3
Cc1cccc(N2C(=O)CC(N3CCN(C(=O)c4ccccc4)CC3)C2=O)c1 (configuration not stated)	23162*	-0.2	-0.4	-1.1	-3.2
O=C(NCCc1ccccc1)c1ncn[nH]1	20498*	?	-0.3	1.5	6.6
CCc1nnc(NC(=O)C2CCCN(c3nc(C)cc(C)n3)C2)s1 (configuration not stated)	18689*	2.1	-1.2	-1.0	10.9
CCCCN(C)c1c(C)nc2ccc(C(=O)Nc3cc(-c4ccccc4)ccc3OC)cn12	2899	0.0	11.5	-2.7	/
O=c1[nH]c(O)c(C=NC2CCCCC2)c(=O)[nH]1	3857	-11.8	?	37.3*	9.3
CC(C)(C)OC(=O)NCCc1nnc(SCc2ccccc2Cl)o1	16944*	-0.3	0.0	-0.1	-2.3
CCCS(=O)(=O)NC(=O)C1(C)CCN(C(=O)COc2ccccc2)C1 (configuration not stated)	3717	0.1	1.9	5.7	/
O=C(Oc1ccc2c(c1)OCC2=O)c1ccc(Cl)cc1	4242	?	?	6.1	1.4
Cc1ccc2cc(C(c3nnnn3C3CCCC3)N3CCN(c4ccc(F)cc4)CC3)c(=O)[nH]c2c1 (configuration not stated)	22513*	-0.2	-0.1	-2.8	-9.0
O=S(=O)(Cc1cc(Sc2ccc(Cl)cc2)nc(-c2ccccc2)n1)c1ccccc1	2320	-1.0	-8.9	0.0	-2.4
CCn1cc(Cl)c(C(=O)Nc2c(C)nn(Cc3c(F)c(F)c(F)c(F)c3F)c2C)n1	4843	3.1	9.8	3.5	-8.9
N#Cc1c(N)nc(SCC(=O)NC2CCCCC2)c(C#N)c1-c1ccc(Cl)cc1	16126*	1.5	3.2	2.8	12.3
CN(c1ccccc1)c1ccc(/C=C/[N+](=O)[O-])cc1	8391	69.8*	23.3	29.2	-3.4
COc1cc2[nH]c(=S)n(C3CCCC3)c(=O)c2cc1OC	23713*	-1.4	-1.2	-1.1	-18.6
CC(C)CCOC(=O)C1C(c2ccccc2)C(C(=O)O)C1c1ccccc1 (configuration not stated)	25168*	-2.6	-3.0	0.2	-4.2
CN(C)c1ccc2nc3ccc(=O)cc-3sc2c1	2898	3.9	-3.4	-2.0	/
CCOCCCNC(=O)C(c1ccc(Cl)cc1)N(Cc1cccs1)C(=O)CNC(C)=O (configuration not stated)	6784	-1.1	-6.9	-8.1	8.5
Brc1ccc(-c2cn3c(n2)CCc2ccc4cccnc4c2-3)cc1	3983	2.0	-16.8	-4.2	-4.3
CC(C)(O)C#Cc1ccc(N2C(c3ccsc3)=Cc3ccc(F)cc3C2c2c[nH]c3ccccc23)cc1 (configuration not stated)	4838	0.6	-1.4	-1.8	/
CN(C)c1ncc(S(=O)(=O)c2ccccc2)c(N)n1	1961	0.2	-4.4	0.1	-3.0
Cc1sc2c(c1C)C(c1ccc(C(C)(C)C)cc1)=NCC(=O)N2CC(=O)Nc1nccs1	22414*	-1.3	-3.2	-2.2	-2.4
Nn1c(SCc2cccc3ccccc23)nnc1-c1ccco1	22596*	-0.2	1.8	-2.3	-1.4
SMILES	Autofluor counter	BoNT-A LC inh2	BoNT-F LC inh	Anthrax LF prot	BJeLR lethal
O=C(/C=C/[C@H]1O[C@@H](n2ccc(=O)[nH]c2=O)[C@H](O)[C@@H]1O)NCCCc1ccccc1	6072	0.8	-3.4	-1.1	/
CCc1nc2ccc(C(=O)N(C)C(C)C)cn2c1N(CCC(C)C)CCN(C)C	3494	0.2	2.6	-2.4	/
CCCCOC(=O)CCn1[nH]c(=O)c2ccccc2c1=O	22758*	-0.8	0.4	-2.3	-3.8
Cc1ccc(-c2nnn(Cc3nc4ccccc4s3)n2)cc1	21007*	4.6	4.1	2.0	10.5
Nc1nnnn1/N=C/c1ccccc1OCc1ccc(Cl)cc1Cl	22215*	3.2	2.0	-0.4	1.0
CCc1nc2ccc(C(=O)NCCc3c[nH]c4ccccc34)cn2c1N(C)Cc1ccc(N(C)C)cc1	3754	-1.1	-3.1	-10.4	/
c1ccc(Cc2nnc3sc(-c4ccc5c(c4)OCO5)nn23)cc1	10869	-0.9	2.2	-2.9	5.0
